One assay has as its target Albumin (Bos taurus) (UniProt P02769). Put plainly: bovine serum albumin binders on microarray, profiling panel, artefact control for SMM control protein annotation, biochemical, small-molecule microarray, Alexa647 label, 635/667 nm fluorescence (AID 1118).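 Also: score merges 667 nm emission intensity and signal-to-noise per printed compound spot.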 The settings on record: BSA-A647 binding, fluorescence 635 nm, higher = more signal.
The nature of assay [1]: small-molecule microarray binders of probe aXIP, primary screen, biochemical, NeuroSMM set, 635/667 nm fluorescence (AID 1119).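 Also: probe is the protein aXip251-270 applied at 1 µg/mL to compound-printed slides; binding of probe to printed compounds measured as 667 nm fluorescence plus signal to noise.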 The settings on record: higher = more signal, called active from +8 up or from −8 down.
The nature of assay [2]: small-molecule binders of probe aNOTCH3, primary screen, biochemical, small-molecule microarray, 635/667 nm fluorescence (AID 1120).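 Also: probe is a biotin-tagged antibody raised against NOTCH3 rather than NOTCH3 protein; score merges spot fluorescence near 667 nm with spot signal to noise.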 The settings on record: higher = more signal.
Assay [3] is described as follows: small-molecule binders of probe aNOTCH2, primary screen, biochemical, small-molecule microarray, 635/667 nm fluorescence (AID 1121).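 Also: score merges feature fluorescence read at 667 nm with its signal to noise.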 The settings on record: higher = more signal.
Assay [4] addresses Carbonic anhydrase 2 (Homo sapiens) (UniProt P00918). Put plainly: CAII small-molecule binders, profiling panel, biochemical, small-molecule microarray, Alexa647-labelled CAII (AID 1122). The settings on record: CAII-A647 binding fluorescence, higher = more signal.
Assay [5] is described as follows: COS7 lysate on small-molecule microarray, probe aHis, 635 nm (AID 1123).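 Also: z-score combines 667nm fluorescence intensity with signal-to-noise per printed compound spot.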 The settings on record: COS7 cell lysate, fluorescence, higher = more signal.
Assay [6] in a line: compound binding in COS7 lysate, probe aLAP1, primary screen, cell lysate, small-molecule microarray (AID 1124).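 Also: lysate comes from COS7 cells expressing LAP1 and is applied at 0.3 µg/mL; score merges spot fluorescence near 667 nm with signal-to-noise over triplicate slides.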 The settings on record: probe aLAP1, fluorescence, higher = more signal.
Another assay concerns Sam68 (KHDRBS1). Put plainly: Sam68 small-molecule binders, primary screen, biochemical, small-molecule microarray, 635 nm fluorescence (AID 1125).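 Also: score merges 667 nm channel intensity with signal to noise over triplicate slides.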 The settings on record: small-molecule microarray binding, higher = more signal.
For assay [7], the system named is Chordin-like protein 2 (CHRDL2). Put plainly: CHRDL2 small-molecule binders, primary screen, biochemical, small-molecule microarray, 635 nm fluorescence (AID 1126).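 Also: printed compound slides probed with Chrdl2 protein at 4 µg/mL for 1 h at 4 C; score merges 667 nm emission intensity with signal to noise over three replicate slides.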 The settings on record: small-molecule microarray binding, fluorescence 635 nm; higher = more signal.
Assay [8] has as its target Concanavalin-A (Canavalia ensiformis) (UniProt P02866). The assay can be described thus: ConA small-molecule binders, primary screen, artefact control for SMM control protein annotation, biochemical, small-molecule microarray, Alexa647 label, 635 nm (AID 1127).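 Also: z combines 667 nm emission intensity with signal-to-noise across three replicate slides.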 The settings on record: ConA-A647 binding fluorescence, higher = more signal.
Assay [9] in a line: anti-His antibody binders, primary screen, artefact control for SMM control protein annotation, biochemical, small-molecule microarray, 635 nm fluorescence (AID 1128).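 Also: score merges feature fluorescence with signal-to-noise for each printed compound spot.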 The settings on record: anti-His Alexa647 antibody binding, higher = more signal.
Assay [10] relates to Human papillomavirus type 1a E7 protein (residues 1-88). The assay can be described thus: HPV1a E7 small-molecule binders, primary screen, biochemical, small-molecule microarray, residues 1-88, 635 nm (AID 1129). The settings on record: small-molecule microarray binding, fluorescence 635 nm; higher = more signal.
The target of assay [11] is Focal adhesion kinase 1 (Homo sapiens) (UniProt Q05397). Put plainly: small-molecule microarray binders of FAK, primary screen, biochemical, 635/667 nm fluorescence, BSA, DTT (AID 1130).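 Also: composite of spot emission at 667 nm and signal to noise over triplicate slides.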 The settings on record: PTK2 binding, 635 nm fluorescence, higher = more signal.
Assay [12] deals with Fibrinogen (Alexa647-labelled). The assay can be described thus: fibrinogen binders on compound microarrays, profiling panel, artefact control for SMM control-protein annotation, biochemical, small-molecule microarray, 635/667 nm fluorescence (AID 1131).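 Also: z-score merges 667 nm fluorescence with per-spot signal-to-noise over triplicate slides.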 The settings on record: fibrinogen-A647 binding fluorescence, higher = more signal.
Assay [13] addresses Follistatin (Homo sapiens) (UniProt P19883). Put plainly: follistatin binders on small-molecule microarrays, primary screen, biochemical, small-molecule microarray, 635/667 nm fluorescence (AID 1132). The settings on record: FST binding, 635 nm fluorescence, higher = more signal.
In assay [14] the target is Fibroblast growth factor 2 (Homo sapiens) (UniProt P09038). The assay can be described thus: FGF2 binders on small-molecule microarrays, primary screen, biochemical, small-molecule microarray, 635/667 nm fluorescence (AID 1133). The settings on record: small-molecule microarray binding, FGF2, fluorescence 635/667; higher = more signal.
Assay [15] in a line: mitochondrial membrane potential change in A549 cells, profiling panel, cell-based, JC-1 fluorescence, basal, 24 h, 100 nL (AID 1138).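 Also: A549 lung adenocarcinoma cells under basal conditions with no added stimulus; test concentration not given here.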 The settings on record: higher = more signal.
The next assay deals with Lefty1. Put plainly: Lefty1 binders on small-molecule microarrays, primary screen, biochemical, small-molecule microarray, 635/667 nm fluorescence (AID 1139). The settings on record: small-molecule microarray binding, fluorescence 635/667; higher = more signal.
The subject of assay [16] is wheat germ agglutinin (Triticum aestivum), Alexa647-labelled. Put plainly: wheat germ agglutinin binders on compound microarrays, profiling panel, artefact control for SMM control-protein annotation, biochemical, small-molecule microarray, 635/667 nm fluorescence (AID 1140).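 Also: score merges 667 nm feature emission with signal to noise over triplicate slides.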 The settings on record: WGA-A647 binding, 635 nm fluorescence, higher = more signal.
Assay [17] has as its target Luciferin 4-monooxygenase (Photinus pyralis) (UniProt P08659). The assay can be described thus: firefly luciferase enzyme inhibitors, primary screen, biochemical, luminescence, purified enzyme, 2006 set (AID 1141).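 Also: cell-free assay with purified firefly luciferase at 100 ng per well in PBS; test concentration not given here.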 The settings on record: SteadyGlo luminescence, 30 min, higher = more signal, called active from +8 up or from −8 down.

Structures are written as SMILES. Active and inactive are the calls of the source.

Chain of Luciferin 4-monooxygenase (Photinus pyralis) (P08659 whole entry, looked up): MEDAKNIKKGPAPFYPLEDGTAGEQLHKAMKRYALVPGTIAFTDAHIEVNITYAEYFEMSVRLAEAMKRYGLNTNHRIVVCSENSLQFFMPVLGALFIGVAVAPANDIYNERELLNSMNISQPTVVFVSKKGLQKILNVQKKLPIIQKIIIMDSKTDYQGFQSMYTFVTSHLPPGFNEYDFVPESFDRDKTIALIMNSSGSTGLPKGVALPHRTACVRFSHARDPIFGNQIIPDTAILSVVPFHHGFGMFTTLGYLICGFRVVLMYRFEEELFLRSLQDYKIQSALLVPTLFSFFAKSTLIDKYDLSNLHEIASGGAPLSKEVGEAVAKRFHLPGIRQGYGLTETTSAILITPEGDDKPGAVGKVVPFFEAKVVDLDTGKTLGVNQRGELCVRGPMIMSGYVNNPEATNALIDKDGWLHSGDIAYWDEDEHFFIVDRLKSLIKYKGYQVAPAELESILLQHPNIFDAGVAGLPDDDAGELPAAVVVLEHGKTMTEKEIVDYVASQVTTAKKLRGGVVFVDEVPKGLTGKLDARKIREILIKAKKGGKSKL
Chain of Fibroblast growth factor 2 (Homo sapiens) (P09038 whole entry, looked up): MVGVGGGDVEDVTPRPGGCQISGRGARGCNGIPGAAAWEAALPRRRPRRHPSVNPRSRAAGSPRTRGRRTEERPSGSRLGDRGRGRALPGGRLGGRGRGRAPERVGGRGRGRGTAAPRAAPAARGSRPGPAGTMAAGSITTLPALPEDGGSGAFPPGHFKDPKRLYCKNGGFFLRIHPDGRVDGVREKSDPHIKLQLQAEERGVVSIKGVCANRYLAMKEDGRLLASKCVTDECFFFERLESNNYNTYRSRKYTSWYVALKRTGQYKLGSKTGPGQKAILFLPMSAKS
Chain of Follistatin (Homo sapiens) (P19883 whole entry, looked up): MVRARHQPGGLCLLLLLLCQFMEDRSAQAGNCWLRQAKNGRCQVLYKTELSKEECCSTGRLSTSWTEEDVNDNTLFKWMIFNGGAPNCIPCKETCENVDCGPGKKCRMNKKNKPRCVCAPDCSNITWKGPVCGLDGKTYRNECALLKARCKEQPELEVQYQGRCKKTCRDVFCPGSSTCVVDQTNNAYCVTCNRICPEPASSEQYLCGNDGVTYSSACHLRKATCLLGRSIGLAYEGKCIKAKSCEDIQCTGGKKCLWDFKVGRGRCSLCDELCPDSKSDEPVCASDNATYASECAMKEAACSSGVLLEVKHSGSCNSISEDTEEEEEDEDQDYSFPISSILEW
Chain of Focal adhesion kinase 1 (Homo sapiens) (Q05397 whole entry, looked up): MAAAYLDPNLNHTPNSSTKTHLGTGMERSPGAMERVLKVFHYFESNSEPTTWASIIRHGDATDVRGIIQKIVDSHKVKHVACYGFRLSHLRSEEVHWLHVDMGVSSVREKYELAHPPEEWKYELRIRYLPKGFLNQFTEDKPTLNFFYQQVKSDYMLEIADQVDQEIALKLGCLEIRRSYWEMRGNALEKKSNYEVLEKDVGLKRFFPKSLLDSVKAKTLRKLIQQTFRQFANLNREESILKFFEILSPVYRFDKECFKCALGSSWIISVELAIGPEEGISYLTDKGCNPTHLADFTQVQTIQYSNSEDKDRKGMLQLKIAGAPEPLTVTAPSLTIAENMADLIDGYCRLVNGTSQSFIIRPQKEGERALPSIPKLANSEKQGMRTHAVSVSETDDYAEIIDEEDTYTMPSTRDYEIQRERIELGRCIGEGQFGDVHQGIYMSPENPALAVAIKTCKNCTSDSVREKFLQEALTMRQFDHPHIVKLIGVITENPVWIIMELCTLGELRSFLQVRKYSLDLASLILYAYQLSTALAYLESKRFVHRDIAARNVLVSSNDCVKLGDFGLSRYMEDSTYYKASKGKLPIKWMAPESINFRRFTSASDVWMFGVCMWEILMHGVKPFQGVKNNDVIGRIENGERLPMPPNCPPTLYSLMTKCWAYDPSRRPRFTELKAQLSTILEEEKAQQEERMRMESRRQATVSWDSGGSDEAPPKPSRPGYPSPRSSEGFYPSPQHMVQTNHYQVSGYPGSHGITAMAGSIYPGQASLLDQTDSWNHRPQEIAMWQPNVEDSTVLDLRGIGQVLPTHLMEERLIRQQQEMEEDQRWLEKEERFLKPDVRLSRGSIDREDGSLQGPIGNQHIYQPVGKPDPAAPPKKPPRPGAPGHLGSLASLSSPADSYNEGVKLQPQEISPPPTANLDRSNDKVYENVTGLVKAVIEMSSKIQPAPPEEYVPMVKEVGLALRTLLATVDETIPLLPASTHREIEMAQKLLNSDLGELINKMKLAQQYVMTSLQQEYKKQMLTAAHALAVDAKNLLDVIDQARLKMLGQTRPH
Chain of Concanavalin-A (Canavalia ensiformis) (P02866 whole entry, looked up): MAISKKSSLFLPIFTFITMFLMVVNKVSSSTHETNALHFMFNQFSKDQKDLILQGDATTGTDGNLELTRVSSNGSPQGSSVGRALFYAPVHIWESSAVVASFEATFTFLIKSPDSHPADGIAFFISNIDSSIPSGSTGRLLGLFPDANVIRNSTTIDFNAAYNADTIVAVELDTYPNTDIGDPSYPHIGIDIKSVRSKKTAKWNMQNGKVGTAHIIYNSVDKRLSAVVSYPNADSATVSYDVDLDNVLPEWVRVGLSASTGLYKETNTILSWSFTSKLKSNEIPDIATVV
Chain of Albumin (Bos taurus) (P02769 whole entry, looked up): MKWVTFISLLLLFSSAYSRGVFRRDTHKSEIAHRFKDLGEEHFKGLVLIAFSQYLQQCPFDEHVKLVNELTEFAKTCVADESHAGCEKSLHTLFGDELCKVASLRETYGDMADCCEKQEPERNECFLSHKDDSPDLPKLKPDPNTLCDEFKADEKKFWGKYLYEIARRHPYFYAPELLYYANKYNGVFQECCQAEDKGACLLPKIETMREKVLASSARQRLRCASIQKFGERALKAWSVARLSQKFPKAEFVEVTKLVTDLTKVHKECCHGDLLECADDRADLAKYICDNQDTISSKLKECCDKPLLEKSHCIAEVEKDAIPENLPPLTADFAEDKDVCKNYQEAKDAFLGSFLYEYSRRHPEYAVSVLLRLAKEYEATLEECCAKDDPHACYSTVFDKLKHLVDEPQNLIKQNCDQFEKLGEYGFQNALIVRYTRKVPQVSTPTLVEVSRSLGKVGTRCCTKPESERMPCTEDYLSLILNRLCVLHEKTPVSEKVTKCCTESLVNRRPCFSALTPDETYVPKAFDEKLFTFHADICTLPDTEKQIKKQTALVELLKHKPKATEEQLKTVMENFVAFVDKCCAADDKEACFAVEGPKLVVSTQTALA

On to `COc1ccc([C@H]2OC[C@@H]3C[C@H](Cc4ccccc4)C(=O)N32)cc1`, for which the composite z-score is -0.0141 with Albumin (Bos taurus); 0.03 in assay [2]; -0.101 in [3]; -0.0065 in assay [4]; 0.0949 in assay [5]; -0.0729 in [6]. Further, the composite z-score in the assay on Sam68 (KHDRBS1) was 0.0535; in assay [7], 0.0962; in assay [8] it was 0.512; in [9], 0.606; in assay [10] it was 0.358; in assay [11], 0.0039. Also, the composite z-score in assay [12] was determined as 0.179; in assay [13], 0.416; in assay [14], 0.511; with Lefty1, 0.374; in assay [16], 0.582. For the same molecule, in assay [1], the composite Z-score is -0.397 (inactive). Moreover, the z-score is 0.239 in assay [15] and -0.0539 (inactive) in [17].
Turning to `COCCOC(=O)N1C(=O)[C@@]2(c3cc(C#CCNC(N)=O)ccc31)[C@H](C(N)=O)[C@H]1C(=O)O[C@H](c3ccccc3)[C@H](c3ccccc3)N1[C@@H]2c1ccccc1OCCO`, the composite z-score in the assay with Albumin (Bos taurus) was 0.222; in [2], 0.133; in [3], 0.0065; in assay [4] it was 0.3; in [5], 1.4; in assay [6], 0.521. Also, the composite z-score in the assay with Sam68 (KHDRBS1) amounted to 1.05; in assay [7], 0.743; in assay [8] it was 1.06; in assay [9], 0.193; in [10] it was 0.956; in assay [11], 0.538. Moreover, the composite z-score worked out at 0.834 in assay [12]; 1.38 in assay [13]; 1.5 in assay [14]; 0.684 in the assay with Lefty1; 0.403 in assay [16]. Besides, the composite Z-score in assay [1] was -0.327 (inactive). Further, the results for the z-score in assay [15] and in assay [17] were -1.17 and -1.07 (inactive), respectively.
`CCCCN1CC=CC23O[C@@H]4/C=C\CCCOC(=O)C4[C@H]2C(=O)N(CCO)[C@@H]3C1=O` (stereo not given in full): the composite z-score in the assay with Albumin (Bos taurus) was 0.634; in [2] it was -0.426; in assay [3], -0.161; in [4], 0.321; in assay [5] it was 1.1; in assay [6], -0.0065. Moreover, the composite z-score in the assay with Sam68 (KHDRBS1) was 0.109; in [7], -1.08; in [8] it was -0.557; in assay [9], 1.3; in [10], 0.0166; in assay [11] it was 0.101. In addition, the composite z-score is -1.25 in assay [12]; -1.03 in [13]; -1.33 in assay [14]; -0.832 with Lefty1; -0.724 in assay [16]. Also, the composite Z-score in assay [1] was 0.257 (inactive). In addition, the results for the z-score in assay [15] and in [17] were -0.655 and 1.19 (inactive), respectively.
Turning to `COC(=O)[C@@]1(Cc2ccc(F)cc2)[C@H]2c3cc(C(=O)N4CCCC4)n(Cc4ccc(C)c(F)c4F)c3C[C@H]2CN1C(=O)c1ccccc1`, the composite z-score is 1.04 with Albumin (Bos taurus); -0.0304 in assay [2]; 0.219 in assay [3]; 0.834 in assay [4]; 0.922 in assay [5]; 1.14 in [6]. Moreover, the composite z-score in the assay with Sam68 (KHDRBS1) is -0.451; in assay [7] it was -0.186; in assay [8] it was -0.927; in assay [9], 1.39; in assay [10], 0.821; in assay [11], 0.572. Further, the composite z-score was 0.511 in [12]; -0.115 in [13]; -0.132 in assay [14]; -0.605 with Lefty1; 0.921 in [16]. In assay [1], the composite Z-score was -0.474 (inactive). Further, the z-score in [15] was -0.494; in [17], -12.5 (active).
On to `O[C@@H](Cc1ccccc1)[C@@H](/C=C/C1CC1)N(CC#Cc1ccccc1)Cc1ccccc1Br`, for which the composite z-score is -0.144 with Albumin (Bos taurus); -0.218 in [2]; -0.171 in [3]; -0.0441 in [4]; 0.41 in assay [5]; 0.146 in assay [6]. The composite z-score is -1.33 in the assay with Sam68 (KHDRBS1); -1.36 in [7]; -0.564 in assay [8]; 0.167 in assay [9]; -0.33 in assay [10]; 0.284 in [11]. For the same molecule, the composite z-score in [12] is -0.651; in assay [13] it was -1.12; in assay [14], -1.71; in the assay with Lefty1, -0.512; in assay [16], -1.11. In addition, the composite Z-score in assay [1] was 0.586 (inactive). Further, the z-score in assay [15] is 0.163; in assay [17], -0.375 (inactive).

These data come from PubChem BioAssay.
